The record followed here is publication PMC4552634, “A New Set of Chemical Starting Points with Plasmodium falciparum Transmission-Blocking Potential for Antimalarial Drug Discovery” (PLoS ONE, 2015).

The structures appear in SMILES notation. Among all 13,000 compounds or so, about 3,200 (25%) showed an effect of 50% or more. This is one part of the list.

For this test, the system named is P. falciparum stage V gametocytes. Set-up: BacTiter-Glo ATP luminescence viability of purified stage V gametocytes in 384-well plates, per cent inhibition versus DMSO. As to conditions: 48 h, 5 µM; inhibitor.
A word on the % Inhibition: it is the relative decrease from the control value, in per cent. For the compound `CCNc1cc(C(=O)N[C@@H](Cc2ccccc2)[C@H](O)CNC(C)(C)c2cccc(OC)c2)cc(N2CCCC2=O)c1` [TCMDC-138895], the “% Inhibition” value is -11.4%.

In the case of `COc1cc2nc(N3CCC(CNC(=O)c4ccc(-c5ccc(C(=O)N(C)C)cc5OCCN(C)C)cc4)CC3)nc(N)c2cc1OC` [TCMDC-138760], the “% Inhibition” value was determined as 100.1%.

On to `COc1ccc(-c2cccc(NC(=O)c3cccc(C#N)c3)c2)cc1CN1CCC(O)CC1` [TCMDC-132626], for which the “% Inhibition” value was 84.74%.

As to `CC(C)COc1ccc(C(O)C(CN2CCCCC2)c2ccccc2)cc1` (stereo not shown) [TCMDC-124253], the “% Inhibition” value was 31.95%.

Take `CCC(C)CN1CCN(c2ccc(NC(=O)c3cccs3)cc2)CC1C` (stereo not shown) [TCMDC-134997]: the “% Inhibition” value is on record as 0.3581%.

For `CC(=O)c1cccc(S(=O)(=O)NCCCNc2nc3cc(C)cc(C)c3cc2C#N)c1` [TCMDC-123734], the “% Inhibition” value is reported as 8.065%.

Regarding `CC(C)CNCc1ccc(-c2ccccc2CNC2CCN(Cc3ccccc3)CC2)cc1` [TCMDC-140470], the “% Inhibition” value is listed as 78.66%.

Take `Clc1cc(Cl)c2cc(CN[C@H]3CCC[C@@H]3CNc3nc4ccccc4[nH]3)[nH]c2c1` [TCMDC-139878]: the “% Inhibition” value worked out at 63.13%.

For `O=C(NCCCCN1CCC(c2ccc(Br)cc2)CC1)c1ccc(NC(=O)c2ccc(Cl)cc2)cc1` [TCMDC-138347], the “% Inhibition” value is listed as 1.75%.

For `O=C(Nc1nc2cc(S(=O)(=O)NCCc3ccc(F)cc3)ccc2n1CCCn1ccnc1)c1ccc(Cl)cc1` [TCMDC-141626], the “% Inhibition” value is reported as 16.98%.

`Cc1nc(-c2ccc(C(F)(F)F)cn2)sc1C(=O)N1CCc2cc3nccc(N4CCN5CCC[C@H]5C4)c3cc21` [TCMDC-140330]: the “% Inhibition” value was -2.363%.

For `CN1CCCN(c2ccnc3cc4c(cc23)N(C(=O)c2ccc(Cl)cc2)CC4)CC1` [TCMDC-140240], the “% Inhibition” value is recorded as 94.93%.

Regarding `Cc1cc(N[C@@H](Cc2ccccc2)C(=O)NCc2cccc(F)c2)nc(Nc2ccccc2)n1` [TCMDC-134857], the “% Inhibition” value was found to be -8.236%.

`O=C(NCCCN1CCOCC1)c1ccc(-c2cccc(NC(=O)c3ccc(Cl)c(Cl)c3)c2)cc1` [TCMDC-133693]: the “% Inhibition” value is reported as -20.47%.

Turning to `CC(=O)c1cccc(NC(=O)c2ccc(Cl)c(S(=O)(=O)N3CCc4ccccc43)c2)c1` [TCMDC-124431], the “% Inhibition” value is on record as 4.693%.

Consider `Cc1ccnc(NC(c2cccc(OCc3ccccc3)c2)c2ccc3cccnc3c2O)c1` (stereo not shown) [TCMDC-125558], for which the “% Inhibition” value is given as 93.78%.

For `COc1ccc(-n2ncc(C(=O)N3CCC4(C3)C(=O)N(c3ccccc3)c3ccccc34)c2C)cc1` (stereo not shown) [TCMDC-134122], the “% Inhibition” value is -6.778%.

Turning to `Cc1nc2nc(N)nc(N)c2c(C)c1Cc1ccc([N+](=O)[O-])cc1` [TCMDC-137636], the “% Inhibition” value was determined as 77.57%.

`NC(N)=NC(=O)Nc1cc(Cl)c(F)c(Cl)c1` [TCMDC-137512]: the “% Inhibition” value is -14.8%.

For `O=C(C=Cc1cn(-c2ccccc2)nc1-c1cccs1)N1CCN(c2ccncc2)CC1` [TCMDC-125063], the “% Inhibition” value was 51.82%.

With `C=CCc1cc(Cc2cnc(N)nc2N)c2ccc(C)nc2c1OC` [TCMDC-137891], the “% Inhibition” value stood at -15.21%.

In the case of `CC1CC1C(=O)NC1CCN(CC2(c3ccccc3)CCCCC2)CC1` (stereo not shown) [TCMDC-124831], the “% Inhibition” value is on record as 61.7%.

In the case of `CCNc1nc(OCC(F)(F)F)nc(N(c2ccccc2)c2ccccc2)n1` [TCMDC-125801], the “% Inhibition” value is given as -11.7%.

Regarding `COc1ccc(Cn2c(Nc3cccc(C(F)(F)F)c3)nc3cc(C(=O)NC4CC4)cnc32)cc1Cl` [TCMDC-138554], the “% Inhibition” value is listed as -4.933%.

In the case of `Cc1ccc2c(c1)nc(N)n2C[C@H](O)c1ccccc1` [TCMDC-138693], the “% Inhibition” value is listed as 42.68%.

For the compound `O=C(NC1CCC(CN2CCC(c3c[nH]c4ccccc34)CC2)CC1)c1[nH]c(=O)[nH]c(=O)c1F` (stereo not drawn) [TCMDC-139889], the “% Inhibition” value is given as 14.48%.

On to `Cc1nn(-c2ccccc2)nc1C(=O)N(Cc1ccc(-c2ccc(CNCCc3ccc(S(C)(=O)=O)cc3)cn2)cc1)C1CC1` [TCMDC-141523], for which the “% Inhibition” value was 39.99%.

In the case of `OC(c1ccc(Cl)cc1)(c1ccc(Cl)cc1)C(c1ccc(Cl)cc1)n1ccnc1` (stereo not shown) [TCMDC-125069], the “% Inhibition” value is 44.24%.

Take `CC(C)CCOc1ccc(NC(=O)c2cccs2)cc1` [TCMDC-125121]: the “% Inhibition” value came out at 83.04%.

`Cc1cccc2nc(-c3ccc(-c4cccc(CN5CC(C)OC(C)C5)c4)s3)[nH]c12.O=C(O)C(F)(F)F` (stereo not shown) [TCMDC-133832]: the “% Inhibition” value is -9.101%.

Take `Cn1cncc1C(=O)Nc1cccc(-c2ccc(-c3nc4cc(F)ccc4[nH]3)s2)c1` [TCMDC-137066]: the “% Inhibition” value is given as 61.93%.

As to `Cc1nc(-c2nc(NCc3ccc4c(c3)OCO4)ncc2-c2ccsc2)sc1C` [TCMDC-125358], the “% Inhibition” value is recorded as 15.74%.

`N#Cc1ccc(C(=O)Nc2ccc(Cl)c(N3CCN(CCc4ccccc4)CC3)c2)cc1` [TCMDC-133534]: the “% Inhibition” value is reported as -15.74%.

For `CC1(C)CCC(C)(C)c2c1ccc(C1CCN(CCCCNC(=O)c3ccc(-c4ccc(C#N)cc4)cc3)CC1)c2O` [TCMDC-135505], the “% Inhibition” value is recorded as 91.89%.

For the compound `CN1CCC(NCc2ccc(-c3cnc(NCc4ccccc4)nc3)cc2)CC1` [TCMDC-134120], the “% Inhibition” value is reported as 82.56%.

For the compound `COc1ccccc1CNC(=O)c1cc(C2CC2)nc2c1cnn2C(C)C` [TCMDC-125250], the “% Inhibition” value was 49.1%.

Regarding `O=C(N[C@@H](CC1CCCCC1)C(=O)NC1CCCCC1)c1ccc(O)c(-c2cccc(C(F)(F)F)c2)c1` [TCMDC-140810], the “% Inhibition” value is given as 6.892%.

For `COc1ccc2nc(C)cc(NN=Cc3ccccc3Cl)c2c1` [TCMDC-142078], the “% Inhibition” value is listed as -47.04%.

As for `CCCCOc1cc2c(cc1OCC)C(C=Cc1ccc(Cl)cc1Cl)=NCC2.Cl` [TCMDC-137450], the “% Inhibition” value is on record as 76.64%.

`COc1ccc(CCNC(=O)c2ccccc2O)cc1-c1ccc(C(C)(C)C)cc1` [TCMDC-136182]: the “% Inhibition” value turned out to be 40.5%.

As for `Cc1nnsc1C(=O)Nc1cccc(-c2csc(-c3nc4ccccc4[nH]3)c2)c1` [TCMDC-132394], the “% Inhibition” value is 19.6%.

For `Cc1cccc2nc(-c3ccc(-c4ccc(CNCC5CCCO5)cc4)cc3)[nH]c12.O=C(O)C(F)(F)F` (stereo not shown) [TCMDC-133093], the “% Inhibition” value is listed as -8.859%.

`COc1cc(N(C)Cc2cnc3nc(N)nc(N)c3n2)cc(OC)c1OC` [TCMDC-137363]: the “% Inhibition” value is reported as 43.25%.

Consider `Cc1ccc(C(=O)Nc2ccc(C)c(OC3CCN(CCC(C)C)C3)c2)cc1` (stereo not shown) [TCMDC-133981], for which the “% Inhibition” value is recorded as -13.13%.

On to `Nc1c(Cl)cc(C(O)CNCCCCCOCCCc2ccc(O)c3ncccc23)cc1Cl` (stereo not drawn) [TCMDC-132088], for which the “% Inhibition” value amounted to 115.2%.

Turning to `O=S(=O)(Nc1cc2c(cc1OCc1ccccc1)CCN(C1CCC1)CC2)c1ccc(-c2ccc(Cl)cc2)cc1` [TCMDC-136027], the “% Inhibition” value is -11.35%.

On to `Cc1ccc(Oc2c(-c3ccccc3CN3CCCC3CN(C)C)cnn(C)c2=O)cn1` (stereo not shown) [TCMDC-135100], for which the “% Inhibition” value is -4.022%.

As for `CC(C)N1CCN(C(CN2CCN(CCCOc3ccc(-c4ccccc4)cc3)CC2)c2ccc(F)cc2)CC1` (stereo not shown) [TCMDC-135497], the “% Inhibition” value was 69.79%.

As for `O=C(Nc1ccc(F)cc1)NC1CCN(c2ccnc3cc(Cl)ccc23)C1` (stereo not shown) [TCMDC-133407], the “% Inhibition” value is listed as -45.03%.

On to `CC(=O)Nc1ccc(CN2CCC(N(C)c3cc(NC(=O)c4ccc(F)cc4)ccn3)CC2)cc1` [TCMDC-134983], for which the “% Inhibition” value is reported as -11.33%.

Turning to `O=c1ccc2ccc(O)c(O)c2o1` [TCMDC-125839], the “% Inhibition” value is on record as -8.739%.

Take `COc1cccc(Nc2nc(C)cc(Nc3cccc(C#N)c3)n2)c1` [TCMDC-133448]: the “% Inhibition” value was 4.259%.

With `O=C(Nc1cccc(-c2ccc(-c3nc4ccc(F)cc4[nH]3)cc2)c1)Nc1ccc(F)c(F)c1F` [TCMDC-133231], the “% Inhibition” value is listed as -4.749%.

Consider `COc1cc2c(cc1NC(=O)CN1CCN(C(=O)c3ccco3)CC1)oc1ccccc12` [TCMDC-123712], for which the “% Inhibition” value was determined as 37.25%.

As to `COc1cc(Br)c(NC(=O)Nc2ccc(C(F)(F)F)c(O[C@@H]3CCN(C)C3)c2)cc1OC` [TCMDC-135186], the “% Inhibition” value was -75.17%.

`CCCCCCOc1ccc2ccccc2c1CNCCCCCCNCc1c(OCCCCCC)ccc2ccccc12` [TCMDC-137963]: the “% Inhibition” value is on record as 142.3%.

`COc1ccc(Cn2ccc3c4c(N)nc(N)nc4ccc32)cc1` [TCMDC-139862]: the “% Inhibition” value amounted to 105.9%.

Take `Cn1c(O)c(N=NC(=S)N2CCOCC2)c2ccccc21` [TCMDC-138076]: the “% Inhibition” value came to 88.31%.

In the case of `COc1cccc(Nc2nccc(NCC(O)c3ccc(C(F)(F)F)cc3)n2)c1` (stereo not shown) [TCMDC-136594], the “% Inhibition” value was -17.97%.

Consider `COc1ccccc1C(C)NCC(=O)Nc1cc(C(F)(F)F)ccc1Cl` (stereo not drawn) [TCMDC-125041], for which the “% Inhibition” value is -2.208%.

Regarding `CCCNCc1ccc(-c2ccc(CN(C(=O)c3nn(-c4ccccc4)nc3C)C3CCOCC3)cc2)nc1` [TCMDC-141547], the “% Inhibition” value is given as 9.201%.

On to `CC(C)(C)c1ccc(CNC(=O)/C=C/c2ccc(CNC3CCNCC3)cc2)cc1` [TCMDC-140773], for which the “% Inhibition” value amounted to 88.02%.

Regarding `Cc1cccc2[nH]c(-c3cccc(-c4ccc(NC(=O)NCc5cccc(F)c5)cc4)c3)nc12` [TCMDC-133289], the “% Inhibition” value was 46.25%.

For `COc1ccc(NC(=O)Nc2ccc(Nc3nc(C)cc(N(C)C)n3)cc2)cc1` [TCMDC-124960], the “% Inhibition” value is 1.588%.

Regarding `O=C(NCCCCN1CCC(c2ccc([N+](=O)[O-])cc2)CC1)c1ccc(NC(=O)c2ccc(Cl)cc2)cc1` [TCMDC-138350], the “% Inhibition” value is given as 25.02%.

`CC(C)Cc1cn(-c2nc(-c3nc4ccccc4[nH]3)cs2)c2ccncc12` [TCMDC-132419]: the “% Inhibition” value came to 3.094%.

Consider `OC[C@H](Nc1nc(C(Oc2ccccc2)c2ccccc2)nc2[nH]ncc12)c1ccccc1` (stereo partly shown) [TCMDC-136552], for which the “% Inhibition” value is reported as 43.31%.
